Measurements as given in the OligoGym collection.

What follows are sequences tested against RASL10B (assay: pooled miR-30 sensor sort-seq; sequence = guide strand). Conditions: shRNA.
Further: reference of the scale not given here.

Row | Sequence | sensor-assay potency score (higher = more potent)
1 | TAGCCGCACTTCCAGGTCTTGC | -1.97
2 | TCGTTGTACAAGAACTGGCGCA | -0.634
3 | TCGTAGACCAGGATGTAGGCGT | 0.139
4 | TTCTAAATCGGTACAAAACTGA | -0.599
5 | TACAAAACTGACAGTGATCAGC | -0.715
6 | TTGACGTACTCAAAGCTGTCAA | 0.000852
7 | TAGGTTGTTGTGTCTCTGGGGG | 0.276
8 | TTAATCAGGATAGTCTGAGATC | -1.01
9 | TCCACGTAGCCGCACTTCCAGG | -2
10 | TAGACCAGGATGTAGGCGTGGA | -0.176
11 | ATGTAGGCGTGGACACTCCGGA | -0.908
12 | AACTCGTTGTACAAGAACTGGC | 0.0656

These sequences were tested against RASSF2 in the same assay as above. Conditions: shRNA.

Row | Sequence | sensor-assay potency score (higher = more potent)
13 | TATGGTTGTAGAAATGGCCGTT | 1.03
14 | TTCGTTGTCATCCTGCATCTGC | 0.418
15 | TTCTGTTTCTCACCACTCGTAT | -0.432
16 | TAACTAAAATCAAAAGTCCTTG | -0.812
17 | TATCTTGTCCACATGGGACTAG | 0.13
18 | TTTGTGTCTAAATGTTTCCATG | -1.27
19 | TTCTCCATTAGGAACACTTTGG | -1.02
20 | TCTGCTGACTTCTACATCCAGC | -0.516
21 | TTTAAGTACCGGCATCTCGAAC | -0.976
22 | TACATGTGAAAGTATCAGGTAG | -0.041
23 | TATTTATCTTGTCCACATGGGA | -0.838
24 | TTCCCGATCTTCTTCCTCCTGG | 0.559
